Our source for the outcome, Potency and activity change, negative = cytotoxic values is PubChem BioAssay (NCATS).

A number with no mark means an inactive call. Records with an inconclusive call do not appear. Active and inactive are the calls of the source. Unless noted, calls come from the whole dose curve; as a rule, active = well fitted curve in the direction sought with a large enough effect; inconclusive = small, poorly fitted or top-dose-only effect, or another doubt; inactive = no such curve, though single readings can be large; an effect the other way counts as inactive or inconclusive.

Experiment [1] has as its target T1, Tyrosine-protein phosphatase non-receptor type substrate 1 (Homo sapiens) + Leukocyte surface antigen CD47 (Homo sapiens) (UniProt P78324+Q08722). Put plainly: CD47-SIRPalpha protein protein interaction - HTRF assay qHTS validation (AID 1347058; active = well fitted curve in the direction sought with a large enough effect in the signal ratio, not every such curve was filed as active; the % refers to the signal ratio; note: series mostly up to about 38 µM; 0% is about no effect). The gist of the method:
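Soluble extracellular domains (6His-CD47, Avi-tag-biotinylated SIRPalpha) in PBS pH 7.4 with 0.05% IGEPAL CA-630. Compounds were preincubated 30 min at RT with CD47 and anti-His-Eu, then SIRPalpha and SAV-XL665 were added. TR-FRET 665/615 ratio.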
In general terms: In TR-FRET formats the signal depends on donor and acceptor labels being close together.

The target of experiment [2] is T1, Tyrosine-protein phosphatase non-receptor type substrate 1 (Homo sapiens) + Leukocyte surface antigen CD47 (Homo sapiens). The experiment in a line: CD47-SIRPalpha protein protein interaction - Alpha assay qHTS validation (AID 1347059).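 Note: bead proximity luminescence from CD47 binding SIRPalpha after compound preincubation with SIRPalpha; % is set by controls: 0 for no effect and ±100 for the full control effect.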 The gist of the method: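 SIRPalpha-biotin 25 nM + cpd, 30 min RT, dark; add CD47-His 12.5 nM, 30 min; add Ni-NTA/SAV beads 10 ug/mL, 30 min; AlphaScreen. Buffer PBS pH 7.4 + 0.05% IGEPAL CA-630. Non-biotinylated SIRPalpha as control inhibitor.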
In general terms: In qHTS, concentration-response curves come from the screen itself.

Experiment [3] addresses Parathyroid hormone/parathyroid hormone-related peptide receptor (Homo sapiens) (UniProt Q03431). The experiment in a line: qHTS for PTHR1 Agonists: Optimization Screen against the NCGC LOPAC library (AID 1347079).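 Note: GloSensor cAMP luminescence in HEK-293 GP2 cells expressing human PTHR1 with IBMX; 0% is about no effect.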 Summed up:
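HEK-293 GP2 cells, PTHR1 + GloSensor cAMP; 3000 cells/well, o/n. Luciferin + IBMX 0.5mM each (stock), 1 hr 37C. Cpd titration, 1 hr 37C. Lum after 15 min RT. Ctrl M-PTH(1-15) top 10uM.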

The nature of experiment [4]: qHTS of pediatric cancer cell lines to identify multiple opportunities for drug repurposing: Primary screen for TC32 cells (AID 1347089). For activity change, negative = cytotoxic: % is set by controls: 0 for no effect and ±100 for the full control effect. Note: nearly all actives have a fitted effect of over 60% in size. Note: potency is the fitted concentration of half-maximal effect. Summed up: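 A viability screen of TC32 cells was run over 48 h, with primary MIPE doses spanning 0.78 nM–46 µM and NPC doses 0.59 nM–46 µM. ATP luminescence (CellTiter-Glo) served as the read-out.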
The nature of experiment [5]: qHTS of pediatric cancer cell lines to identify multiple opportunities for drug repurposing: Primary screen for DAOY cells (AID 1347090).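 Note: series mostly up to about 46 µM; plate controls were DMSO for no effect and bortezomib for full effect; nearly all actives have a fitted effect of over 55% in size.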 Summed up:
(§1)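 Viability measured as metabolically active cells via CellTiter-Glo luminescence following 48 hours of compound exposure, 11-point dilutions in confirmatory testing. 500-1,000 cells/well plated 5 hours before dosing; controls were DMSO and 2.3 µM bortezomib.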

Experiment [6] in a line: qHTS of pediatric cancer cell lines to identify multiple opportunities for drug repurposing: Primary screen for SJ-GBM2 cells (AID 1347091).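 Note: plate controls were DMSO neutral control for no effect and bortezomib for full effect.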 The gist of the method: as §1
Experiment [7] is described as follows: qHTS of pediatric cancer cell lines to identify multiple opportunities for drug repurposing: Primary screen for A673 cells (AID 1347092). For activity change, negative = cytotoxic: % is set by controls: 0 for no effect and ±100 for the full control effect. Note: nearly all actives have a fitted effect of over 45% in size. Note: potency is the fitted concentration of half-maximal effect. Summed up: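 Titration-based qHTS on A673 cells: MIPE compounds spanned 11 points (0.78 nM to 46 µM final), NPC compounds 8 points (0.59 nM to 46 µM final). Viability after 48 h was measured by ATP luminescence.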
The nature of experiment [8]: qHTS of pediatric cancer cell lines to identify multiple opportunities for drug repurposing: Primary screen for SK-N-MC cells (AID 1347093).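 For activity change, negative = cytotoxic: series mostly up to about 46 µM; plate controls were DMSO neutral control for no effect and bortezomib for full effect.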 Note: potency is the fitted concentration of half-maximal effect. Summed up: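 Metabolically active cells were quantified by ATP-dependent luminescence (CellTiter-Glo, 15 min at room temperature) following 48 h treatment. Cells had been plated at 500-1,000 per well and settled for 5 h beforehand.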

A short description of experiment [9]: qHTS of pediatric cancer cell lines to identify multiple opportunities for drug repurposing: Primary screen for BT-37 cells (AID 1347094).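 For activity change, negative = cytotoxic: series mostly up to about 57 µM; plate controls were DMSO for no effect and bortezomib for full effect.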 Note: potency is the fitted concentration of half-maximal effect. The gist of the method: (§2)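 Readout: CellTiter-Glo luminescence, 48 h treatment. Controls DMSO (neutral) and bortezomib 2.3 µM final (positive). Potency and efficacy taken from primary-screen concentration-response curves.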

Experiment [10] in a line: qHTS of pediatric cancer cell lines to identify multiple opportunities for drug repurposing: Primary screen for NB-EBc1 cells (AID 1347095).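 Note: plate controls were DMSO neutral control for no effect and bortezomib for full effect.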 Summed up:
as §2

T1 sequence (P78324 whole entry, looked up, the tested form may be a part): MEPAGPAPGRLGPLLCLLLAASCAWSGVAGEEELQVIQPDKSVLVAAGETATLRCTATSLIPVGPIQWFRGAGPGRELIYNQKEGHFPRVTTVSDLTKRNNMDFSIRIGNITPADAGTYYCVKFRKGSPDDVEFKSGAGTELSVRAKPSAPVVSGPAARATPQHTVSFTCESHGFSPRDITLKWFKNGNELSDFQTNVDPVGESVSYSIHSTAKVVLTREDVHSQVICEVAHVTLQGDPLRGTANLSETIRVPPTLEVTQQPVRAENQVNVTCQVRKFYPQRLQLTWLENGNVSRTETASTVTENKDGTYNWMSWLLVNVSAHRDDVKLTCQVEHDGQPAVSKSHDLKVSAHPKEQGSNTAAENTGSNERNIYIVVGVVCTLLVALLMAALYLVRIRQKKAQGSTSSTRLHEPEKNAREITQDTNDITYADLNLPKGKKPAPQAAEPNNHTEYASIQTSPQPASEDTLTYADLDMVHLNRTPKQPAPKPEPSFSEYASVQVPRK
T1 sequence (Q08722 whole entry, looked up, the tested form may be a part): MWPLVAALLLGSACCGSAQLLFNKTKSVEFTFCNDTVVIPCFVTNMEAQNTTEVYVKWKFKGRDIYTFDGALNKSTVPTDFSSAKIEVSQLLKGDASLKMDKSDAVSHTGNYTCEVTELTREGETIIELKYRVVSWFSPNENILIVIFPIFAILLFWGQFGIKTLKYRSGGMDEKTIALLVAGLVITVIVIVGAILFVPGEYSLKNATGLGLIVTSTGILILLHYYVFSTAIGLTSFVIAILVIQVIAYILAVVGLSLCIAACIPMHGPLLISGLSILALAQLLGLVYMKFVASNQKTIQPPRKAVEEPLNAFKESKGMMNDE
Parathyroid hormone/parathyroid hormone-related peptide receptor (Homo sapiens), sequence (Q03431 whole entry, looked up): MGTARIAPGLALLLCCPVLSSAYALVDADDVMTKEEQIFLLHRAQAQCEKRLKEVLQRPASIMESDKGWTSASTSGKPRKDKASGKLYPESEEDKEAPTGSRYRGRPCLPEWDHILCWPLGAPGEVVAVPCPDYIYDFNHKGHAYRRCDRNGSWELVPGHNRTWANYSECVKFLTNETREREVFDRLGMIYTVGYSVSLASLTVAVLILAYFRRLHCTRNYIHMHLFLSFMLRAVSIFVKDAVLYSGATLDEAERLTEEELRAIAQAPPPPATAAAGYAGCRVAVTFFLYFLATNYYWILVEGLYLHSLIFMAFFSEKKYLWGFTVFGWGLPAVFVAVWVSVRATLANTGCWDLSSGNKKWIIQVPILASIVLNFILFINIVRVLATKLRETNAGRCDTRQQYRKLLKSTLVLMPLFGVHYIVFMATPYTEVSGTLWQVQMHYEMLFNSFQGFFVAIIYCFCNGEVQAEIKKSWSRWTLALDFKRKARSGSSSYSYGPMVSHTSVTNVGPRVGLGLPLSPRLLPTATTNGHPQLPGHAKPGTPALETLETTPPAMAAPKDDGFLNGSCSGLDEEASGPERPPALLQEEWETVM

Regarding `NCCCNCCSP(=O)(O)O`, the result in [1] and in [3] was inactive. Moreover, in [2], the Potency result was “inactive”. The activity change, negative = cytotoxic in experiment [4] was 10.8% [at 9.17 µM]; in [5], 0.0744% [at 9.22 µM]; in experiment [6] it was 14.1% [at 9.22 µM]; in [7] it was 5.74% [at 9.22 µM]; in experiment [8], -14.6% [at 9.22 µM]; in experiment [9], 7.29% [at 11.5 µM]. Also, the activity change, negative = cytotoxic in [10] is 10.2% [at 9.22 µM].

For `C[N+](C)(C)CCOC(=O)CCC(=O)OCC[N+](C)(C)C`, the outcome in [1] and in experiment [3] was inactive. For the same compound, the Potency entry in [2], in [4], in experiment [5], in experiment [6], in experiment [7] and in [8] was “inactive” in each case. For the same compound, the Potency entry in [9] and in [10] was “inactive” each time.

As to `CC(C)NNC(=O)c1ccncc1`, the result in [1] and in experiment [3] was inactive. For the same compound, the Potency entry in [2], in experiment [4], in experiment [5], in experiment [6], in [7] and in experiment [8] was “inactive” in each case. For the same compound, the Potency result in experiment [9] and in [10] was “inactive” in each case.

For `C[C@]12CCC(=O)C=C1CC[C@@H]1[C@@H]2CC[C@@]2(C)[C@H]1CC[C@]2(O)C(=O)CO`, the outcome in [1] and in experiment [3] was inactive. For the same compound, the Potency result in experiment [2], in experiment [4], in experiment [5], in [6], in experiment [7] and in [8] was “inactive” in each case. Moreover, the Potency result in experiment [9] and in experiment [10] was “inactive” each time.

On to `COCCc1ccc(OCC(O)CNC(C)C)cc1` (stereo unspecified), for which the result in [1] and in experiment [3] was inactive. The Potency entry in [2], in experiment [4], in [5], in experiment [6], in experiment [7] and in experiment [8] was “inactive” throughout. Moreover, the Potency entry in experiment [9] and in experiment [10] was “inactive” in each case.

Take `CC(=O)Nc1nnc(S(N)(=O)=O)s1`: the outcome in experiment [1] and in experiment [3] was inactive. In addition, the Potency result in [2], in [4], in [5], in [6], in [7] and in [8] was “inactive” in each case. Also, the Potency result in experiment [9] and in experiment [10] was “inactive” each time.

Regarding `CC(=O)[C@@]1(O)CC[C@H]2[C@@H]3CCC4=CC(=O)CC[C@]4(C)[C@H]3CC[C@@]21C`, the outcome in experiment [1] and in experiment [3] was inactive. In addition, the Potency result in experiment [2], in experiment [4], in experiment [5], in experiment [6], in [7] and in experiment [8] was “inactive” throughout. The Potency entry in experiment [9] and in experiment [10] was “inactive” each time.

Regarding `COc1ccc(CN(CCN(C)C)c2ccccn2)cc1`, the outcome in [1] and in [3] was inactive. In addition, the Potency result in [2], in experiment [4], in [5], in experiment [6], in experiment [7] and in [8] was “inactive” throughout. Further, the Potency result in [9] and in [10] was “inactive” in each case.

As for `CCCN1C[C@H](CSC)C[C@@H]2c3cccc4[nH]cc(c34)C[C@H]21`, the result in experiment [1] and in [3] was inactive. The Potency entry in experiment [2], in experiment [4], in experiment [5], in experiment [6], in experiment [7] and in experiment [8] was “inactive” throughout. The Potency result in experiment [9] and in experiment [10] was “inactive” throughout.

Consider `CC(C)(Oc1ccc(CCNC(=O)c2ccc(Cl)cc2)cc1)C(=O)O`, for which the result in experiment [1] and in [3] was inactive. For the same compound, the Potency result in [2], in experiment [4], in experiment [5], in experiment [6], in experiment [7] and in [8] was “inactive” in each case. Moreover, the Potency result in [9] and in experiment [10] was “inactive” each time.

For `CNC1(C)C2CCC(C2)C1(C)C` (stereo unspecified), the result in experiment [1] and in experiment [3] was inactive. The Potency entry in experiment [2], in experiment [4], in experiment [5], in experiment [6], in [7] and in experiment [8] was “inactive” each time. In addition, the Potency entry in experiment [9] and in experiment [10] was “inactive” in each case.

As for `CCN(CC)CCOCCOC(=O)C1(c2ccccc2)CCCC1`, the outcome in [1] and in [3] was inactive. For the same compound, the Potency entry in experiment [2], in experiment [4], in experiment [5], in [6], in experiment [7] and in [8] was “inactive” each time. In addition, the Potency entry in experiment [10] is “inactive”.

As to `CCN(CC)CC(=O)Nc1c(C)cccc1C`, the outcome in experiment [1] and in [3] was inactive. The Potency result in experiment [2], in [4], in experiment [5], in experiment [6], in experiment [7] and in experiment [8] was “inactive” throughout. Also, the Potency entry in experiment [9] and in experiment [10] was “inactive” in each case.

In the case of `CCn1cc(C(=O)O)c(=O)c2cc3c(cc21)OCO3`, the outcome in experiment [1] and in experiment [3] was inactive. The Potency entry in [2], in [4], in [5], in experiment [6], in experiment [7] and in experiment [8] was “inactive” in each case. Moreover, the Potency result in experiment [9] and in [10] was “inactive” throughout.

As for `CO[C@@]1(NC(=O)CSCC#N)C(=O)N2C(C(=O)O)=C(CSc3nnnn3C)CS[C@@H]21`, the result in [1] and in experiment [3] was inactive. The Potency entry in experiment [2], in experiment [4], in [5], in [6], in [7] and in experiment [9] was “inactive” throughout. The Potency result in experiment [10] is “inactive”.

Turning to `COCC(=O)O[C@]1(CCN(C)CCCc2nc3ccccc3[nH]2)CCc2cc(F)ccc2[C@@H]1C(C)C`, the outcome in [1] and in experiment [3] was inactive. In addition, the Potency result in experiment [2] and in [5] was “inactive” throughout.

Take `NC(N)=N/N=C/c1c(Cl)cccc1Cl`: the outcome in experiment [1] and in experiment [3] was inactive. Moreover, the Potency result in experiment [2], in experiment [4], in experiment [5], in experiment [6], in experiment [8] and in experiment [9] was “inactive” in each case. The Potency entry in [10] was “inactive”.

Consider `C[N+](C)(C)CCCCCCCCCC[N+](C)(C)C`, for which the result in [1] and in experiment [3] was inactive. The Potency entry in experiment [2], in experiment [5], in [6], in experiment [7], in experiment [8] and in experiment [9] was “inactive” throughout. Further, in experiment [10], the Potency result was “inactive”.

On to `NC/C=C/C(=O)O`, for which the outcome in [1] and in experiment [3] was inactive. Also, the Potency entry in experiment [2], in experiment [5], in experiment [6], in experiment [7], in experiment [8] and in experiment [9] was “inactive” each time. In experiment [10], the Potency entry is “inactive”.

`CN/C(=C\[N+](=O)[O-])NCCSCc1ccc(CN(C)C)o1`: the result in [1] and in experiment [3] was inactive. The Potency result in [2], in experiment [4], in experiment [5], in experiment [6], in experiment [9] and in [10] was “inactive” throughout. The Potency in [8] is 0.001 µM (active).

With `CCc1cccc(N(C)C(N)=Nc2cccc3ccccc23)c1`, the outcome in experiment [1] and in [3] was inactive. The Potency result in experiment [2], in experiment [5], in experiment [6] and in experiment [10] was “inactive” throughout.

For the compound `Nc1ncn([C@@H]2O[C@H](CO)[C@@H](O)[C@H]2O)c(=O)n1`, the outcome in experiment [1] and in [3] was inactive. Moreover, in experiment [2], the Potency entry is “inactive”. Also, the Potency in experiment [4] was 11.8 µM (active); in experiment [7] it was 6.68 µM (active); in [8], 21.1 µM (active); in experiment [9], 12.3 µM (active).
